{"source": "the supplement of paper PMC12282887", "system": "E. coli BW25113 marRABp lux reporter", "assay": "promoter activity interaction Z-score (Lux/OD deviation from empty-vector control); higher = stronger promoter induction by the compound", "protocol": "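E. coli BW25113 (wild type or ΔmarA/ΔsoxS/Δrob) carrying pTU175 luxCDABE promoter reporters was grown in LB in 384-well plates at 37°C with each of 94 compounds at 4 two-fold concentrations, in biological duplicates. Luminescence and OD600 were read every 30 min for 12 h and integrated as AUC over 8 h (0-8 h WT, 1-9 h mutants). Lux AUC was divided by OD AUC; the interaction score is the residual of a Huber robust fit of each promoter against the empty-vector control, then Z-transformed per promoter.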", "note": "± gives the standard deviation of the averaged measurements."}
{"smiles": "C[C@@H](O)[C@H]1C(=O)N2C(C(=O)O)=C(SCCNC=N)C[C@H]12", "note": "[Imipenem]", "values": [{"measurement": "promoter activity interaction Z-score", "setting": "0.02 µg/ml, genetic background: wild type", "result": "0.316 ± 0.21"}, {"measurement": "promoter activity interaction Z-score", "setting": "0.02 µg/ml, genetic background: ΔmarA", "result": "0.592 ± 0.32"}, {"measurement": "promoter activity interaction Z-score", "setting": "0.02 µg/ml, genetic background: Δrob", "result": "0.0424 ± 0.11"}, {"measurement": "promoter activity interaction Z-score", "setting": "0.02 µg/ml, genetic background: ΔsoxS", "result": "0.106 ± 0.074"}, {"measurement": "promoter activity interaction Z-score", "setting": "0.04 µg/ml, genetic background: wild type", "result": "0.381 ± 0.44"}, {"measurement": "promoter activity interaction Z-score", "setting": "0.04 µg/ml, genetic background: ΔmarA", "result": "0.269 ± 0.79"}, {"measurement": "promoter activity interaction Z-score", "setting": "0.04 µg/ml, genetic background: Δrob", "result": "-0.0178 ± 0.16"}, {"measurement": "promoter activity interaction Z-score", "setting": "0.04 µg/ml, genetic background: ΔsoxS", "result": "0.0651 ± 0.041"}, {"measurement": "promoter activity interaction Z-score", "setting": "0.079 µg/ml, genetic background: wild type", "result": "0.087 ± 0.15"}, {"measurement": "promoter activity interaction Z-score", "setting": "0.079 µg/ml, genetic background: ΔmarA", "result": "-0.0931 ± 0.047"}, {"measurement": "promoter activity interaction Z-score", "setting": "0.079 µg/ml, genetic background: Δrob", "result": "0.0397 ± 0.03"}, {"measurement": "promoter activity interaction Z-score", "setting": "0.079 µg/ml, genetic background: ΔsoxS", "result": "0.0374 ± 0.049"}, {"measurement": "promoter activity interaction Z-score", "setting": "0.16 µg/ml, genetic background: wild type", "result": "0.129 ± 0.28"}, {"measurement": "promoter activity interaction Z-score", "setting": "0.16 µg/ml, genetic background: ΔmarA", "result": "-0.0426 ± 0.31"}, {"measurement": "promoter activity interaction Z-score", "setting": "0.16 µg/ml, genetic background: Δrob", "result": "-0.0898 ± 0.17"}, {"measurement": "promoter activity interaction Z-score", "setting": "0.16 µg/ml, genetic background: ΔsoxS", "result": "0.217 ± 0.23"}]}
{"smiles": "O=C(N[C@H](CO)[C@H](O)c1ccc([N+](=O)[O-])cc1)C(Cl)Cl", "note": "[Chloramphenicol]", "values": [{"measurement": "promoter activity interaction Z-score", "setting": "0.12 µg/ml, genetic background: wild type", "result": "0.131 ± 0.36"}, {"measurement": "promoter activity interaction Z-score", "setting": "0.12 µg/ml, genetic background: ΔmarA", "result": "0.172 ± 0.061"}, {"measurement": "promoter activity interaction Z-score", "setting": "0.12 µg/ml, genetic background: Δrob", "result": "0.31 ± 0.053"}, {"measurement": "promoter activity interaction Z-score", "setting": "0.12 µg/ml, genetic background: ΔsoxS", "result": "0.215 ± 0.0078"}, {"measurement": "promoter activity interaction Z-score", "setting": "0.24 µg/ml, genetic background: wild type", "result": "0.735 ± 0.19"}, {"measurement": "promoter activity interaction Z-score", "setting": "0.24 µg/ml, genetic background: ΔmarA", "result": "0.695 ± 0.4"}, {"measurement": "promoter activity interaction Z-score", "setting": "0.24 µg/ml, genetic background: Δrob", "result": "0.342 ± 0.21"}, {"measurement": "promoter activity interaction Z-score", "setting": "0.24 µg/ml, genetic background: ΔsoxS", "result": "0.497 ± 0.14"}, {"measurement": "promoter activity interaction Z-score", "setting": "0.48 µg/ml, genetic background: wild type", "result": "1.43 ± 0.31"}, {"measurement": "promoter activity interaction Z-score", "setting": "0.48 µg/ml, genetic background: ΔmarA", "result": "1.26 ± 0.45"}, {"measurement": "promoter activity interaction Z-score", "setting": "0.48 µg/ml, genetic background: Δrob", "result": "0.873 ± 0.55"}, {"measurement": "promoter activity interaction Z-score", "setting": "0.48 µg/ml, genetic background: ΔsoxS", "result": "1.19 ± 0.34"}, {"measurement": "promoter activity interaction Z-score", "setting": "1 µg/ml, genetic background: wild type", "result": "0.553 ± 0.19"}, {"measurement": "promoter activity interaction Z-score", "setting": "1 µg/ml, genetic background: ΔmarA", "result": "-0.609 ± 0.26"}, {"measurement": "promoter activity interaction Z-score", "setting": "1 µg/ml, genetic background: ΔsoxS", "result": "1.31 ± 0.5"}]}
{"smiles": "COc1ccc2[nH]c([S+]([O-])Cc3ncc(C)c(OC)c3C)nc2c1", "note": "(configuration not stated) [Omeprazole]", "values": [{"measurement": "promoter activity interaction Z-score", "setting": "21.6 µg/ml, genetic background: wild type", "result": "-0.572 ± 0.095"}, {"measurement": "promoter activity interaction Z-score", "setting": "21.6 µg/ml, genetic background: ΔmarA", "result": "-0.27 ± 0.18"}, {"measurement": "promoter activity interaction Z-score", "setting": "21.6 µg/ml, genetic background: Δrob", "result": "-0.128 ± 0.18"}, {"measurement": "promoter activity interaction Z-score", "setting": "21.6 µg/ml, genetic background: ΔsoxS", "result": "-0.226 ± 0.23"}, {"measurement": "promoter activity interaction Z-score", "setting": "43.2 µg/ml, genetic background: wild type", "result": "-0.301 ± 0.098"}, {"measurement": "promoter activity interaction Z-score", "setting": "43.2 µg/ml, genetic background: ΔmarA", "result": "-0.0417 ± 0.55"}, {"measurement": "promoter activity interaction Z-score", "setting": "43.2 µg/ml, genetic background: Δrob", "result": "-0.0764 ± 0.16"}, {"measurement": "promoter activity interaction Z-score", "setting": "43.2 µg/ml, genetic background: ΔsoxS", "result": "-0.0512 ± 0.083"}, {"measurement": "promoter activity interaction Z-score", "setting": "86.4 µg/ml, genetic background: wild type", "result": "-0.582 ± 0.15"}, {"measurement": "promoter activity interaction Z-score", "setting": "86.4 µg/ml, genetic background: ΔmarA", "result": "-0.305 ± 0.32"}, {"measurement": "promoter activity interaction Z-score", "setting": "86.4 µg/ml, genetic background: Δrob", "result": "-0.229 ± 0.12"}, {"measurement": "promoter activity interaction Z-score", "setting": "86.4 µg/ml, genetic background: ΔsoxS", "result": "-0.22 ± 0.21"}, {"measurement": "promoter activity interaction Z-score", "setting": "172.7 µg/ml, genetic background: wild type", "result": "-0.5175 ± 0.0031"}, {"measurement": "promoter activity interaction Z-score", "setting": "172.7 µg/ml, genetic background: ΔmarA", "result": "-0.6 ± 0.24"}, {"measurement": "promoter activity interaction Z-score", "setting": "172.7 µg/ml, genetic background: Δrob", "result": "-0.408 ± 0.15"}, {"measurement": "promoter activity interaction Z-score", "setting": "172.7 µg/ml, genetic background: ΔsoxS", "result": "-0.421 ± 0.089"}]}
